Measurements published in PubChem BioAssay (NCI).
The panel holds about 79,000 compounds, 15% with a hit somewhere; the sample as a whole holds those more often. Activity calls are given as the source filed them. Rule as the data show it: active = growth inhibition above about 70%; inactive = the rest.

Assays:
[1] = NCI Yeast Anticancer Drug Screen. Data for the wt1 strain (AID 149);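 also: 0% = growth of vehicle-treated wt1 cultures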; conditions: S. cerevisiae wt1 strain (SPY 50644) growth inhibition, stronger effect = higher value
Procedure, shortened: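 Growth inhibition read against vehicle controls after compound exposure of the wt1 yeast strain.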

[2] = NCI Yeast Anticancer Drug Screen. Data for the rad50EPP+ strain (AID 151);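 also: 0% = growth of vehicle-treated control cultures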; conditions: S. cerevisiae rad50 mutant strain, stronger effect = higher value
Procedure, shortened: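 One strain with a rad50 alteration (rad50EPP+) was compound-treated, its growth then compared to that of vehicle controls.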

[3] = NCI Yeast Anticancer Drug Screen. Data for the mgt1 strain (AID 153); conditions: S. cerevisiae mgt1 mutant growth inhibition, stronger effect = higher value
Procedure, shortened: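 After exposure of the mgt1 yeast mutant to compound, growth was measured and reported as inhibition compared with vehicle controls.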

[4] = NCI Yeast Anticancer Drug Screen. Data for the rad50 strain (AID 155);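 also: 0% = growth of vehicle-only cultures of the same strain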; conditions: S. cerevisiae rad50 strain growth inhibition, stronger effect = higher value
Procedure, shortened: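 Readout: growth inhibition relative to vehicle-treated cultures. Compound exposure was carried out in a genetically defined yeast strain deficient in DNA damage repair.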

[5] = NCI Yeast Anticancer Drug Screen. Data for the mec2-1 strain (AID 157); conditions: S. cerevisiae mec2-1 strain, stronger effect = higher value
Procedure, shortened: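 Test agents were screened against the mec2-1 yeast strain, with defined DNA repair or cell cycle alteration. Growth was scored as inhibition against vehicle-only controls.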

[6] = NCI Yeast Anticancer Drug Screen. Data for the rad14 strain (AID 159);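 also: 0% = growth of vehicle-treated control cultures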; conditions: S. cerevisiae rad14 strain growth inhibition, stronger effect = higher value
Procedure, shortened: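 Growth inhibition vs vehicle controls; genetically altered yeast strain (DNA damage repair defect) treated with test compounds.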

[7] = NCI Yeast Anticancer Drug Screen. Data for the sgs1 mgt1 strain (AID 161);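 also: 0% = growth of cultures given vehicle only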; conditions: S. cerevisiae sgs1 mgt1 strain, stronger effect = higher value
Procedure, shortened: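 Inhibition of yeast growth, normalised to vehicle-treated controls, is reported for a strain bearing genetic alterations in DNA damage repair.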

[8] = NCI Yeast Anticancer Drug Screen. Data for the CLN2oe strain (AID 163);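 also: 0% = growth of vehicle-only control cultures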; conditions: S. cerevisiae CLN2oe strain, stronger effect = higher value
Procedure, shortened: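 Here, growth inhibition in a cell-cycle-altered yeast strain after compound exposure was quantified against vehicle control growth.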

[9] = NCI Yeast Anticancer Drug Screen. Data for the cln2 rad14 strain (AID 165);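 also: 0% = growth equal to vehicle treated cultures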; conditions: S. cerevisiae cln2 rad14 strain, stronger effect = higher value
Procedure, shortened: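 Growth of compound-exposed yeast (cln2 rad14 genotype) measured and expressed as inhibition relative to vehicle.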

[10] = NCI Yeast Anticancer Drug Screen. Data for the bub3 strain (AID 167); conditions: S. cerevisiae bub3 mutant strain, stronger effect = higher value
Procedure, shortened: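 Readout: yeast growth inhibition, expressed relative to vehicle-only wells. The test organism is a mutant strain from a panel with lesions in DNA repair or checkpoint genes.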

[11] = NCI Yeast Anticancer Drug Screen. Data for the wt2 strain (AID 169);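 also: 0% = growth of vehicle-treated yeast cultures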; conditions: S. cerevisiae wt2 strain growth inhibition, stronger effect = higher value
Procedure, shortened: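 Genetically defined yeast strains from a DNA-repair/cell-cycle panel were used. Compound-exposed yeast growth was measured, and the inhibition was calculated relative to vehicle treatment.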

[12] = NCI Yeast Anticancer Drug Screen. Data for the mlh1 strain (AID 171);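 also: 0% = growth of vehicle-treated control cultures of the same strain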; conditions: S. cerevisiae mlh1 strain growth inhibition, stronger effect = higher value
Procedure, shortened: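 Here the genetically defined yeast mutant is grown with each compound, and the extent to which its growth falls below that of vehicle-exposed cells is reported.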

[13] = NCI Yeast Anticancer Drug Screen. Data for the sgs1 strain (AID 173);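 also: 0% = growth of vehicle-only control cultures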; conditions: S. cerevisiae sgs1 mutant, stronger effect = higher value
Procedure, shortened: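 Relative growth inhibition, referenced to vehicle, was determined in a yeast strain with a defined alteration affecting DNA damage repair or cell cycle control after compound exposure.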

[14] = NCI Yeast Anticancer Drug Screen. Data for the mlh1 rad18 strain (AID 175); conditions: S. cerevisiae mlh1 rad18 strain growth inhibition, stronger effect = higher value
Procedure, shortened: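 In this whole-cell yeast screen, a strain with altered DNA damage repair is challenged with compound, and its growth is measured against matched vehicle-treated controls.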

[15] = NCI Yeast Anticancer Drug Screen. Data for the rad18 strain (AID 177); conditions: S. cerevisiae rad18 mutant growth inhibition, stronger effect = higher value
Procedure, shortened: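 Screen uses a yeast strain with a defined lesion in DNA damage repair; compound effect is read as loss of growth compared to untreated vehicle cultures.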

[16] = at 5.0 µM (retest, dose inferred, filed as 0.5)
[17] = at 50.0 µM (retest, dose inferred, filed as 5.0)

Measured: growth inhibition

CCOc1ccc2ccc3cccnc3c2n1
inactive: [1]; at 1.2 µM -5% | [1]; at 3.7 µM -2% | [1]; at 11.0 µM 2% | [1]; at 33.0 µM 18% | [1]; at 100.0 µM 48% | [2]; at 1.2 µM -8% | [2]; at 3.7 µM 11% | [2]; at 11.0 µM 23% | [2]; at 33.0 µM 61% | [3]; at 1.2 µM -4% | [3]; at 3.7 µM 8% | [3]; at 11.0 µM -10% | [3]; at 33.0 µM 34% | [3]; at 100.0 µM 68% | [4]; at 1.2 µM -5% | [4]; at 3.7 µM 12% | [4]; [16] -1% | [4]; at 11.0 µM 26% | [4]; at 33.0 µM 59% | [4]; [17] 40% | [4]; at 50.0 µM 69% | [5]; at 1.2 µM -4% | [5]; at 3.7 µM -5% | [5]; [16] -3% | [5]; at 11.0 µM 8% | [5]; at 33.0 µM 13% | [5]; [17] 28% | [5]; at 50.0 µM 47.2% | [5]; at 100.0 µM 35% | [6]; at 1.2 µM -4% | [6]; at 3.7 µM 4% | [6]; at 11.0 µM -1% | [6]; at 33.0 µM 7% | [6]; at 100.0 µM 68% | [7]; [16] -8% | [7]; [17] 66% | [8]; at 1.2 µM -18% | [8]; at 3.7 µM -7% | [8]; at 11.0 µM -14% | [8]; at 33.0 µM 4% | [8]; at 100.0 µM 22% | [9]; [16] -33% | [9]; [17] -17% | [9]; at 50.0 µM -3.9% | [10]; at 1.2 µM -4% | [10]; at 3.7 µM -3% | [10]; [16] -9% | [10]; at 11.0 µM 1% | [10]; at 33.0 µM 36% | [10]; [17] 52% | [10]; at 50.0 µM 59% | [11]; at 1.2 µM 0% | [11]; at 3.7 µM 2% | [11]; at 11.0 µM 8% | [11]; at 33.0 µM 37% | [11]; at 100.0 µM 66% | [12]; at 1.2 µM -3% | [12]; at 3.7 µM -1% | [12]; at 11.0 µM 17% | [12]; at 33.0 µM 54% | [12]; at 100.0 µM 63% | [13]; at 1.2 µM -3% | [13]; at 3.7 µM 1% | [13]; at 11.0 µM 9% | [13]; at 33.0 µM 40% | [13]; at 100.0 µM 63% | [14]; [16] 2% | [14]; [17] 40% | [14]; at 50.0 µM 35% | [15]; at 1.2 µM -3% | [15]; at 3.7 µM 8% | [15]; at 11.0 µM 23% | [15]; at 33.0 µM 60%
active: [2]; at 100.0 µM 88% | [4]; at 100.0 µM 74% | [7]; at 50.0 µM 70.6% | [10]; at 100.0 µM 70% | [15]; at 100.0 µM 72%
